Laboratory results from PubChem BioAssay (NCATS).
Values without a mark were called inactive. The call rests on the fitted dose curve; in most records, active means well fitted inhibition curve with a large enough effect; inconclusive means small, poorly fitted or top-dose-only effect; inactive means flat fitted curve, though single readings scatter.

These compounds were tested on Nanoluciferase (engineered Oplophorus gracilirostris luciferase) (assay: Primary Nanoluciferase (NLuc) qHTS assay for identification of artifact compounds. (AID 1845222)). Details: NLuc-conditioned medium, Nano-Glo luminescence, 5 min; series mostly up to 54.1 µM; activity, negative = inhibition: at the top concentration.
From the text: PI: Alexander Tropsha Ph.D.
UNC Eshelman School of Pharmacy
University of North Carolina, Chapel Hill, North Carolina
Hits from high-throughput screening (HTS) of chemical libraries are often false positives due to their interference with the assay detection technology. In response to this problem, we generated the largest publicly available library of chemical liabilities and developed a free webtool to predict HTS artifacts, both of which are described herein. More specifically, we generated, curated, and integrated HTS datasets for thiol reactivity, redox activity, and luciferase (firefly and nano) activity. Using these curated datasets, we developed and validated several Quantitative Structure-Interference Relationship (QSIR) models to predict nuisance behavior. […] These models were employed for virtual profiling of the National Center for Advancing Translational Science's (NCATS) in-house library, and 256 compounds for each assay were selected for the experimental validation of nuisance behavior. The BA for these external predictions ranged from 58 to 78% for compounds within the applicability domains of the models. […] The models developed in this study, along with aggregation models previously developed by our group (SCAM Detective) were implemented in "Liability Predictor," an online tool which may be used as part of chemical library design or for triaging HTS hits. Both the models and the curated datasets are publicly available at https://liability.mml.unc.edu/.
SEQUENCE No. (e.g., 1, 2, 3, etc.); […] (e.g., Cells, Incubation, Reagent, etc.); VALUE; DESCRIPTION.
1; Reagent; 2 uL; Nanoluciferase media.
2; Compounds and control; 16 nL; Kalypsis pin tool (Wako USA) equipped with a 1536-well pin head.
4; Reagent; 2 uL; Luciferase enzyme.
6; Detection; Luminescence, ViewLux microplate reader.
NOTES (numbers refer to Sequence numbers above)
1. Medium was collected from the culture flasks of NLuc-expressing S16 cells (80% confluent) prior to cell plating, filtered through a 0.22um filter, and frozen at -20C prior to use. Media was diluted (1:55) and 2 uL was dispensed into all wells of a 1536-well assay plate (solid-bottom white plate; Greiner Bio One, Monroe, NC).
2. A Wako Pin-tool (Wako Automation, Richmond, VA) was used to transfer 16 nL of compounds (consisting of 7-plates in qHTS format, final concentration range 18.3 nM to 114 uM) or control Cilnidipine (final concentration range 623 nM to 80 uM).
3. 15 min. incubation at room temperature protected from light.
4. 2 uL of NLuc substrate (1:100 in Nano-Glo luciferase buffer; Nano-Glo luminescence assay, Promega, Madison, WI) was dispensed for a final assay volume of 4 uL.
5. Plates were centrifuged (121xg, 15 seconds) and incubated for 5 minutes.
6. Samples were read for luminescence on a ViewLux CCD imager (PerkinElmer). Data were normalized to no-enzyme (0% activity) and no-inhibitor (DMSO; 100%) controls and the resulting percent inhibition data were fitted to a 4-parameter Hill equation using NCATS in-house software.

Row | SMILES | activity, negative = inhibition
1 | CC1(C=O)CC[C@]2(C(=O)O[C@@H]3O[C@H](CO)[C@@H](O)[C@H](O)[C@H]3O)CC[C@]3(C)C(=CCC4[C@@]5(C)C[C@H](O)[C@H](O[C@@H]6OC[C@@H](O)[C@H](O)[C@H]6O)[C@@](C)(CO)C5CC[C@]43C)C2C1 (stereo not given in full) | 2.01% [at 11.6 µM]
2 | CC1(C)CCCC2(C)C=C(C(=O)O)C(O)CC12 (stereo not given) | -1.78%
3 | Cc1cn(C2C=CC(CO)O2)c(=O)[nH]c1=O (stereo not given) | -3.83%
4 | C=C1C(=O)OC2C1C(O)CC1(C)C(O)CCC(C=O)C21 (stereo not given) | 0%
5 | C=C(C(=O)O)C1CCC2(C)CCCC(C)(O)C2C1 (stereo not given) | -0.39%
6 | CCC(Nc1ncnc2nc[nH]c12)c1nc2cccc(F)c2c(=O)n1-c1ccccc1 (stereo not given) | -11.9%
7 | CC1=CCC(C(C)(C)O[C@@H]2O[C@H](CO[C@@H]3O[C@@H](C)[C@H](O)[C@@H](O)[C@H]3O)[C@@H](O)[C@H](O)[C@H]2O)CC1 (stereo not given in full) | 2.75% [at 25.7 µM]
8 | COC(=O)CCc1cc2ccoc2c(OC)c1O[C@@H]1O[C@H](CO)[C@@H](O)[C@H](O)[C@H]1O | 1.68% [at 25.7 µM]
9 | CC/C=C\CC1C(=O)C=CC1(CCCCCCCC(=O)O)OC(C)=O (stereo not given) | -27.9%
10 | O=C(c1cn(Cc2cncn2Cc2ccc(Br)cc2)cc1-c1cccc2ccccc12)N1CCOCC1 | -8.82%
11 | Cc1c[nH]c2nccc(Oc3c(F)cc(Nc4cc(Cl)nc(N)n4)cc3F)c12 | -0.225%
12 | C[C@H]1CC[C@@H]2N(C1)C[C@@H]1[C@H]([C@@H](O)[C@H](O)[C@]3(O)[C@H]1C[C@@]14OC5(O)[C@@H](C[C@@H](O)[C@@H]31)[C@]4(C)CC[C@@H]5O)[C@]2(C)O | 4.42% [at 25.7 µM]
13 | C=C[C@H]1C(O[C@@H]2O[C@H](CO)[C@@H](O)[C@H](O)[C@H]2O)OC=C2C(=O)N3CCc4c([nH]c5ccccc45)[C@H]3C[C@H]21 (stereo not given in full) | 2.27% [at 25.7 µM]
14 | C[C@@]1(O)[C@H](O)[C@@H](CO)O[C@H]1n1ccc(N)nc1=O | -0.0818%
15 | C[C@@H]1CCC/C=C/[C@H]2CC(=O)C[C@@H]2[C@@H](O)/C=C/C(=O)O1 | -1.88%
16 | Cc1ccc(Cc2c(C)nc3nc(SCC(=O)NCCN4CCNCC4)nn3c2C)cc1 | -2.15%
17 | FC(F)(F)c1ccc(Nc2nc(-c3c(C(F)(F)F)nc4ccccn34)cs2)cc1 | 0%
18 | CC(=O)OC1/C(C)=C/C(=O)C(OC(C)=O)C(C)(C)/C=C/C(C)C(=O)C2(OC(C)=O)CC(C)C(OC(=O)c3ccccc3)C12 (stereo not given) | -3.16% [at 25.7 µM]
19 | COc1cc(C(=O)OC[C@@]2(O)CO[C@@H](O[C@H]3[C@H](Oc4ccc(C(=O)O)cc4OC)O[C@H](CO)[C@@H](O)[C@@H]3O)[C@@H]2O)ccc1O | -1.34% [at 25.7 µM]
20 | CCC(C)C(=O)O[C@H]1CCC=C2C=C[C@H](C)[C@H](CC[C@@H](O)C[C@@H](O)CC(=O)O)[C@H]21 (stereo not given in full) | -1.08% [at 25.7 µM]

Row | SMILES | activity, negative = inhibition
21 | C=C1CC[C@@H]2[C@@](C)(CO[C@@H]3O[C@H](CO)C(O)[C@H](O)C3O)[C@H](O)CC[C@@]2(C)[C@@H]1CC/C(C)=C/CO (stereo not given in full) | 2.18% [at 11.6 µM]
22 | CC1=CC(=O)C2C(C)(C)CCC[C@]2(C)[C@H]1CO (stereo not given in full) | 1.03%
23 | C/C=C(\C)C(=O)OCC1OC(OC2OC(COC(=O)/C(C)=C/C)C(OC3OC(CO)C(OC(=O)/C(C)=C/C)C(OC(=O)/C(C)=C/C)C3O)C(O)C2O)C(O)C(O)C1OC1OC(CO)C(OC(=O)/C(C)=C/C)C(OC(=O)/C(C)=C/C)C1O (stereo not given) | 0% [at 11.6 µM]
24 | O=C(Nc1ccc(S(=O)(=O)C(F)(F)F)cc1)C1=CCN(c2ncccc2C(F)(F)F)CC1 | -8.39%
25 | CC1OC(OC2C(CO)OC(OCC3OC(OC(=O)C45CCC(C)(C)CC4C4=CCC6C7(C)CCC(OC8OC(CO)C(O)C(OC9OC(CO)C(O)C(O)C9O)C8O)C(C)(C)C7CCC6(C)C4(C)CC5)C(O)C(O)C3O)C(O)C2O)C(O)C(O)C1OC1OC(CO)C(O)C(O)C1O (stereo not given) | 1.03% [at 11.6 µM]
26 | O=C(c1ccc2nccnc2c1)N1CCCCC1 | 4.33%
27 | CC1(C(=O)O)CCCC2(C)C3CCC4CC3(CCC12)CC4=O (stereo not given) | -1.99%
28 | CC(=O)C1=CCC2C3CCC4CC(O[C@@H]5O[C@H](CO)[C@@H](O[C@@H]6O[C@@H](C)[C@H](O)[C@@H](O)[C@H]6O)[C@H](O)[C@H]5O[C@@H]5O[C@H](CO)[C@@H](O)[C@H](O)[C@H]5O)CCC4(C)C3CCC12C (stereo not given in full) | 1.3% [at 25.7 µM]
29 | CC(C(O)/C=C/C(C)(C)O)C1CCC2(C)C3C(=O)C=C4C(CCC(O)C4(C)C)C3(C)CCC12C (stereo not given) | 3.2% [at 25.7 µM]
30 | Cc1[nH]c2ccccc2c1CCNC(=O)c1ccccc1F | 3.01%
31 | Nc1nc2c(c(=O)[nH]1)C[C@@H](CCc1ccc(C(=O)N[C@@H](CCC(=O)O)C(=O)O)cc1)CN2 | 0.88%
32 | COc1c(/C=C/C(C)(C)O)ccc2c1C(=O)OCc1cc(C)cc(O)c1O2 | -1.9%
33 | CS(=O)(=O)N1CCC(NC(=O)c2[nH]ncc2NC(=O)c2c(Cl)cccc2Cl)CC1 | 1.28%
34 | O=C(OC1C=C(CO)C2C(OC3OC(CO)C(O)C(O)C3O)OC=CC12)c1ccc(O)cc1 (stereo not given) | 0.237% [at 25.7 µM]
35 | CCC[C@@H]1O[C@@H]2C[C@H]3[C@@H]4CCC5=CC(=O)C=C[C@]5(C)[C@H]4[C@@H](O)C[C@]3(C)[C@]2(C(=O)CO)O1 | -1.08%
36 | C=C1C(O)CC2C(C(=O)O)=COC(O[C@@H]3O[C@H](COC(=O)/C=C/c4ccc(O)cc4)[C@@H](O)[C@H](O)[C@H]3O)C12 (stereo not given in full) | -1.64% [at 25.7 µM]
37 | COc1cc2c(cc1OC)CC(=O)N(CCCNC[C@H]1Cc3cc(OC)c(OC)cc31)CC2 | 2.83%
38 | CC(=O)N1CCc2ccc(O)c(OC3OC(COC4OCC(O)(CO)C4O)C(O)C(O)C3O)c2C1Cc1ccc(O)cc1 (stereo not given) | 4.89% [at 25.7 µM]
39 | CC1COC2(OC3CC4C5CC(O[C@@H]6O[C@H](C)[C@@H](O[C@@H]7O[C@@H](C)[C@H](O)[C@@H](O)[C@H]7O)[C@H](O)[C@H]6O)C6CC(O)CCC6(C)C5CCC4(C)C3C2C)C(O)C1 (stereo not given in full) | 3.15% [at 25.7 µM]
40 | C=C(C)C1Cc2cc(C(=O)OC3OC(CO)C(O)C(O)C3O)ccc2O1 (stereo not given) | -4.03%
